# Laboratory results taken from PubChem BioAssay AID651635 (National Center for Advancing Translational Sciences (NCATS), 2013).
# Hit rate of the full screen: of about 400,000 compounds, about 1,900 (0.47%) were called active. Roughly 14% stayed inconclusive and do not appear here. This excerpt belongs to a sample that is enriched for actives. A number with no mark means an inactive call. The call rests on the fitted dose curve; in most records, active means well fitted cell-killing curve with a large enough effect; inconclusive means small, poorly fitted or top-dose-only effect, or effect the other way; inactive means no such curve, though single readings can be large or run the other way.
# Test: Viability Counterscreen for Primary qHTS for Inhibitors of ATXN expression; further: nearly all actives have a fitted effect of over 40% in size
# Conditions: S2 cells (HEK-293 line with an ATXN2-luciferase reporter) viability, CellTiter-Fluor protease fluorescence, 24 h; series mostly up to 56.7 µM; activity change, negative = cytotoxicity: at the top concentration
# Description: Spinocerebellar ataxia type 2 (SCA2) is a multisystem neurodegenerative disease caused by a dominantly-acting mutation leading to expansion of a polyQ domain in the ataxin-2 protein (ATXN2). SCA2 patients develop progressive ataxia and later lose function in other neuronal systems. Prominent parkinsonian signs develop in some patients. Similar to many neurodegenerative disorders, no symptomatic or disease-modifying treatments are known.
# The primary objective of the proposed research is to identify compounds inhibiting ATXN2 expression and to test them for efficacy in SCA2 mouse models. To this end, we have developed a cell-based assay paired with an in vivo mouse model using identical luciferase expression constructs. This approach takes advantage of an ATXN2-luciferase transgene, with the luciferase gene flanked by the upstream and downstream portions of the ATXN2 gene. This primary assay was tested against the NIH Molecular Libraries Small Molecule Repository (MLSMR).
# NIH Chemical Genomics Center [NCGC]
# NIH Molecular Libraries Probe Centers Network [MLPCN]
# Assay Submitter (PI): Daniel Scoles, University of Utah
# PROTOCOL TABLE (as described by Inglese J, Shamu CE and Guy RK. 2007)
# SEQUENCE No. (e.g., 1, 2, 3, etc.); […] (e.g., Cells, Incubation, Reagent, etc.); VALUE; DESCRIPTION.
# 1; Cells; 4 uL; white, solid bottom, 1536-well Greiner assay plate.
# 2; Incubation; 2 hr; 37 degree C in 5% humidified CO2.
# 3; Compounds; 23 nL; Kalypsis pintool (Wako USA) equipped with a 1536-well pin head.
# 4; Incubation; 24 hr; 37 degree C in 5% humidified CO2.
# 5; Reagent; 1 uL; Gly-Phe-7-Amino-4-trifluoromethylcoumarin.
# 6; Incubation; 30 min; 37 degree C in 5% humidified CO2.
# 7; Detection; Fluorescence; ViewLux plate reader (PerkinElmer).
# 8; Reagent; 3 uL; SteadyGlo luciferase solution (Promega).
# 9; Incubation; 5 min; room temperature.
# 10; Detection; Luminescence; ViewLux plate reader (PerkinElmer).
# NOTES (numbers refer to Sequence numbers above)
# 1. S2 cells expressing ATXN2-luciferase reporter were suspended in phenol-red free DMEM and dispensed in assay plates using a Multidrop Combi dispenser (Thermo Fisher Scientific).
# 2. Assay plates were incubated. Evaporation was prevented by covering assay plates with metal lids containing holes to allow gas diffusion.
# 3. […] Vehicle-only plates, with DMSO being pin-transferred to columns 5-48, were inserted uniformly at the beginning and the end of each library to monitor and record any shifts in assay performance.
# 5. 125 uM Gly-Phe-7-Amino-4-trifluoromethylcoumarin (MP Biomedicals) working concentration was used at a final concentration of 25 uM.
# 7. To assess cell viability; the assay plates were read using the ViewLux high-throughput CCD imager (PerkinElmer), wherein single end-point fluorescence measurement was acquired (excitation 405/10; emission 540/25 nm).
# 8. Detection reagent SteadyGlo Luciferase (Promega) was added to the assay plate.
# 10. Luminescence is then measured on the ViewLux imager equipped with a clear emission filter using a 2 sec exposure. All screening operations were performed on a fully integrated robotic system (Kalypsys) containing one RX-130 and two RX-90 anthropomorphic robotic arms (Staubli).
# Inglese J, Shamu CE and Guy RK, Reporting data from high throughput screening of small molecule libraries, Nature Chemical Biology, 2007, 3(8): 438-441. doi.org/10.1038/nchembio0807-438.
# Potency means the concentration at half of the fitted maximal effect.
Structure (SMILES),Potency,"activity change, negative = cytotoxicity"
CCCOC(=O)c1cncn1C(C)c1ccccc1 (stereo not given),–,0.735%
CC(C)=C[C@@H]1[C@@H](C(=O)OCc2coc(Cc3ccccc3)c2)C1(C)C,–,9.08%
Cc1cc(OCc2cc(C(=O)O)oc2C)c2c3c(c(=O)oc2c1)CCCC3,–,7.94%
Cc1nnc(NC(=O)c2cccn(Cc3cccc(F)c3)c2=O)s1,–,-19.4%
Cc1ccc(N2C(=O)NC(=O)C(CCc3ccncc3)(Cc3cccc(Cl)c3Cl)C2=O)cc1 (stereo not given),–,-29.8%
CC(=O)NC(=O)NC(C)Cc1ccccc1 (stereo not given),–,-18.5%
CC(=CCOc1ccc2ccc(=O)oc2c1)C1=CC(=O)C(C)(C)O1,–,-34.9%
CC1=C(C(=O)O)N2C(=O)[C@@H](N)[C@H]2SC1,–,3.3% [at 25.4 µM]
COc1ccccc1C(=O)N[C@@H]1c2ccccc2C2(CCN(Cc3nc(C(C)C)cs3)CC2)[C@H]1O,35.5 µM (active),–
O=C(Cn1c(=O)n(CC2CS2)c2ccccc21)N1CCCCC1 (stereo not given),–,-4.21%
Oc1ccc2c3c1OC1[C@H](O)CC[C@@]4(O)[C@@H](C2)N(CC2CC2)CC[C@]314 (stereo not given in full),inactive,–
CCOC(=O)[C@]12Cc3ccccc3[C@H]1N(C1CCCCC1)C(=O)c1cc(OC)ccc12,10 µM (active),–
CCC(=NCCc1ccccc1)c1c(O)n(C2CCCCC2)c(=O)[nH]c1=O,–,-28.9%
Cc1ccc(Cn2nnnc2CN2CCC(n3nnc4ccccc43)CC2)cc1,–,-3.67%
NCC(O)c1ccc(O)cc1 (stereo not given),inactive,–
CN(C)c1ccc(/C=C2\CC3C4CC=C5CC(O)CCC5(C)C4CCC3(C)C2=O)cc1 (stereo not given),–,-18.1%
Cc1ccc(Cl)cc1N1CCN(C(=O)C2CCC(CNS(=O)(=O)c3cccs3)CC2)CC1 (stereo not given),–,-31.8%
CCOC(=O)c1c(C)c(C(=O)N2CCC3(CC2)OCCO3)c(C)n1CC,–,-18.8%
C[C@]12CC[C@H](O)C[C@@H]1CC[C@H]1[C@H]2CC[C@]2(C)C(=O)CC[C@@H]12,inactive,–
Clc1ccc([C@@H]2C[C@H]3CC[C@@H]2N3)cn1,–,-15.3% [at 114 µM]
CCN1C[C@@]2(COC)CC[C@H](OC)[C@]34[C@@H]1[C@]1(OCO[C@@]15C[C@@H](OC)C1C[C@H]3[C@H]5[C@@H]1OC)[C@H](O)[C@@H]24,–,-11% [at 25.4 µM]
CC[N+]1(CCOC(=O)C(O)(c2ccccc2)c2ccccc2)CCCCC1,–,16.1%
CCOP(=O)(OCC)C(O)c1ccc(OC)cc1OC (stereo not given),–,-10.4%

Structure (SMILES),Potency,"activity change, negative = cytotoxicity"
CC(Cc1ccccc1)NCCC(c1ccccc1)c1ccccc1 (stereo not given),20 µM (active),–
Cc1ccsc1C(=O)C1CCCN(Cc2ccc(O)cc2)C1 (stereo not given),–,-7.9%
COC(=O)C1=C(c2ccc(F)cc2OCc2ccccc2)C[C@@H]2CC[C@H]1N2C(=O)NCc1ccc2[nH]ccc2c1,–,-34.1%
CCOC(=O)[C@]12Cc3cc(OC)ccc3[C@H]1N(C(C)C)C(=O)c1ccccc12,11.2 µM (active),–
C[C@]12CC[C@@H]3C(=CCc4cc(O)ccc43)[C@@H]1CCC2=O,–,-14% [at 25.4 µM]
CCOC(=O)c1c(-c2ccccc2)oc2ccc(OC(=O)N(C)C)cc12,–,4.74%
O=c1[nH]c2ccccc2n1C1CCN(C(c2ccccc2)c2nnnn2Cc2ccccc2)CC1 (stereo not given),7.08 µM (active),–
CC1N=C(N)OC1c1ccccc1 (stereo not given),–,-1.45% [at 114 µM]
CC(Cc1ccccc1)NC=O (stereo not given),–,-23.5%
CCCCC1C(=O)NC(=O)N(C2CCCCC2)C1=O (stereo not given),–,-8.69%
CN1[C@@H]2CC[C@H]1CC(OC(=O)c1cc(Cl)cc(Cl)c1)C2 (stereo not given in full),–,-11.7%
CC[C@H]1CN2CCc3cc(OC)c(OC)cc3[C@@H]2C[C@@H]1C[C@H]1NCCc2cc(OC)c(OC)cc21,39.8 µM (active),–
C[C@H]1CC[C@@]2(NC1)O[C@@H]1C[C@H]3[C@@H]4CC=C5C[C@@H](O)CC[C@]5(C)[C@@H]4CC[C@]3(C)[C@@H]1[C@@H]2C,–,-10.1% [at 25.4 µM]
O=c1[nH]c2ccccc2n1C1CCN(C(c2ccnc3ccccc23)c2nnnn2Cc2ccccc2)CC1 (stereo not given),12.6 µM (active),–
CN(Cc1cccc2ncccc12)C(=O)c1cnn(-c2nccc(-c3ccccc3F)n2)c1C1CC1,22.4 µM (active),–
O=C(CSc1ccccc1)Nc1ccc(C(=O)Nc2cccc(O)c2)cc1,–,-57.2%
O=P1(N(CCCl)CCCl)NC(OO)CCO1 (stereo not given),–,3.6%
CCN1C[C@]2(C)CC[C@H](O)[C@@]34[C@@H]5CC6[C@@H](OC)C[C@@](O)([C@@H]5[C@@H]6O)[C@H](C[C@@H]23)[C@H]14,–,-4.51% [at 25.4 µM]
COC(=O)C1=C(c2ccc(Cl)c(C(F)(F)F)c2)C[C@@H]2CC[C@H]1N2C(=O)NC1CC1,–,-40.4%
Cc1cc(-c2ccc(N)c(C)c2)ccc1N,–,-2.03%
CO[C@]12CC[C@@]3(C[C@@H]1[C@](C)(O)C(C)(C)C)[C@@H]1Cc4ccc(O)c5c4[C@@]3(CCN1CC1CC1)[C@H]2O5,35.5 µM (active),–
COc1cccc(-c2ccc(O)c(CNC3CN4CCC3CC4)c2)n1 (stereo not given),–,5.68%
